# Data as given in ChEMBL document CHEMBL4888484, “Replenishing the malaria drug discovery pipeline: Screening and hit evaluation of the MMV Hit Generation Library 1 (HGL1) against asexual blood stage Plasmodium falciparum ,using a nano luciferase reporter read-out” (2022).
# “And” between values parts separate entries of the source, which are not always exact repeats. Equal values may be shown once. Hit rate of the full screen: of about 150,000 compounds, about 540 (0.36%) showed an effect of 50% or more. The list comes from a sample in which strong results are over-represented; it also holds similar structures and randomly drawn compounds.
# Test system: Plasmodium falciparum
# Assay: Primary screen in NF54 nanoGlo assay, in single point, at 2uM, 72h; a lower Z score goes with more inhibition
# Type: functional, Erythrocyte
# Conditions: timepoint 72 hour
Compound,% Inhibition [%],Z score,% Inhibition (2 µM)
Cc1cc(C)c(S(=O)(=O)N2CC[C@H](n3cccn3)C2)s1,-1,0.1,
CC(C)c1cc(=O)[nH]c(-n2nc(C3CC3)cc2NC(=O)Cc2ccc(Cl)cc2)n1,74,-12.5,
CCOc1cccc(-c2ccc3nc(-c4cccc(OC)c4)c(CCC(=O)NCCc4ccc(OC)c(OC)c4)n3c2)c1,22,-4.22,
Cc1ccc(-c2nnc(-c3nc(NCc4ccc(F)cc4)c4ccccc4n3)o2)cc1,-11,2.05,
CCn1cc(-c2cccc(C(=O)N[C@@H](C)c3nc(C)sc3C)c2)cn1,-4,0.85,
CCc1ccccc1S(=O)(=O)NC[C@H](C(=O)O)C(C)C,2,-0.45,
Cc1ccc(S(=O)(=O)c2c(NC(=O)c3ccco3)n(C3CCCCC3)c3nc4ccccc4nc23)cc1,-11,1.85,
COCCN1CC[C@H](c2ncnn2C2CCCCC2)C1,-7,1.3,
COc1ccc(-[n+]2c(-c3ccccc3)cn3c2CCC3)cc1,79,-11.37,
O=C(NCCn1c(=O)[nH]c2ccsc2c1=O)c1cc(-c2ccc(F)cc2)c[nH]1,-4,0.72,
N#Cc1cccc(CN2Cc3nc[nH]c3C[C@H]2C(=O)NCc2ccco2)c1,-5,0.75,
Cc1nc(N2CCCC2C(=O)N2CCC(C(O)Cc3ccccc3)CC2)nc2ccccc12 (configuration not stated),-15,1.71,
C[n+]1ccc(-c2ncc(-c3ccccc3)o2)c2ccccc21,75,-5.73,
COc1ccc([N+]2=C3CCCCN3C[C@]2(O)c2ccc(Cl)cc2)cc1,,,3% and -11%
CS(=O)(=O)N1C[C@H]2CC[C@@H](C1)N(C(=O)c1ccc3[nH]nnc3c1)C2,-7,1.17,
Cn1ccc(-c2nnc(NC(=O)C3CCCCC3)o2)n1,-10,1.57,
Cn1nccc1NC(=O)Cn1ncc2cc(-c3cccc4cccnc34)ccc21,0,-0.05,
Cc1cc(C)cc(-c2cc3nc(C)cc(N4CCC(C(=O)NCc5cccc(F)c5)CC4)n3n2)c1,75,-14.36,
CCC(=O)N1c2ncnn2C(c2ccc(C)cc2)CC1c1ccccc1 (configuration not stated),3,-0.41,
CN(C)[C@H]1CCN(CC(=O)NC2(c3cc(F)ccc3F)CC2)C1,8,-1.27,
CC(C)c1ocnc1C(=O)NC[C@H]1[C@H](c2ccccc2)C1(F)F,-3,0.47,
COc1ccc2c(c1)C1(CC1)CN(C(=O)Nc1ccnnc1C)C2,-11,2.25,
CN1CCC(N2CCC(CN(Cc3ccncc3)Cc3c(F)cccc3Cl)CC2)CC1,98,-9.12,
O=C(CN(CC1CCCO1)C(=O)C1CC1(Cl)Cl)N1CCCC1 (configuration not stated),-19,1.85,
